PAFAH1B3 inh – PAFAH1B3 enzyme inhibitors, primary screen, biochemical, fluorescence polarization, human. recombinant PAFAH1B3, FP-rhodamine probe. 340,000 tested, 0.28% active. inhibition, % at 3.39 µM;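 active = inhibition above the screen-wide average of all tested compounds plus 3 SD, cut at about 25% in these data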;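 note: 0% = enzyme with DMSO only and 100% = wells lacking PAFAH1B3 protein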
CTSL1 counter – Fasciola hepatica cathepsin L1 inhibitors, primary screen, counter-screen for PFM18AAP inhibitor project, biochemical, QFRET, fluorogenic peptide substrate; recombinant F. hepatica cathepsin L1, Z-Leu-Arg-MCA fluorescence; inhibition, % at 5.96 µM; 300,000 tested, 0.49% active;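 active = inhibition above the mean of all tested compounds plus 3 SD, set per screening campaign, cut at about 17% in these data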;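 note: 0% = plate median of test compound wells and 100% = 1 µM Z-Phe-Ala-diazomethylketone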
PAFAH2 FP inh – PAFAH2 enzyme inhibitors, primary screen, biochemical, fluorescence polarization, human. recombinant PAFAH2, FP-rhodamine activity probe. 340,000 tested, 0.99% active. Platelet-activating factor acetylhydrolase 2, cytoplasmic (Homo sapiens), Q99487. AID 492956, 2010. inhibition, % at 3.39 µM;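 active = inhibition above the mean over all tested compounds plus 3 SD, cut at about 30% in these data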;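 note: inhibitors block probe labeling of enzyme so polarization drops; 0% = enzyme with DMSO and 100% = wells lacking PAFAH2 protein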
pPAFAH FP inh – pPAFAH enzyme inhibitors, primary screen, biochemical, fluorescence polarization, human; 330,000 tested, 1.5% active; inhibition, % at 3.39 µM; Platelet-activating factor acetylhydrolase (Homo sapiens), Q13093; recombinant pPAFAH, FP-rhodamine probe fluorescence polarization;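 active = inhibition above the mean inhibition across the screen plus 3 SD, cut at about 25% in these data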;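 note: inhibitors block binding of the rhodamine activity-based probe so polarization drops; 0% = enzyme with DMSO and 100% = wells lacking pPAFAH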
PAFAH1B2 inh – PAFAH1B2 enzyme inhibitors, primary screen, biochemical, fluorescence polarization, human; inhibition, % at 3.39 µM; Platelet-activating factor acetylhydrolase IB subunit alpha2 (Homo sapiens), P68402; 340,000 tested, 1.2% active; recombinant PAFAH1B2, FP-rhodamine activity probe;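 active = inhibition above the mean of all tested compounds plus 3 SD, cut at about 24% in these data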;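 note: 0% = enzyme with DMSO and 100% = wells lacking PAFAH1B2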
PP5 inh – PP5 phosphatase inhibitors, primary screen, biochemical, fluorescence | purified PP5c, OMFP substrate fluorescence | inhibition, % at 6.7 µM | 320,000 tested, 0.18% active | AID 1987, 2009;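 active = inhibition above the campaign's mean inhibition across all tested compounds plus 3 SD, cut at about 9.5% in these data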;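 note: 0% = DMSO only and 100% = 100 µM cantharidin control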
Target sequence (P53041 whole entry, looked up): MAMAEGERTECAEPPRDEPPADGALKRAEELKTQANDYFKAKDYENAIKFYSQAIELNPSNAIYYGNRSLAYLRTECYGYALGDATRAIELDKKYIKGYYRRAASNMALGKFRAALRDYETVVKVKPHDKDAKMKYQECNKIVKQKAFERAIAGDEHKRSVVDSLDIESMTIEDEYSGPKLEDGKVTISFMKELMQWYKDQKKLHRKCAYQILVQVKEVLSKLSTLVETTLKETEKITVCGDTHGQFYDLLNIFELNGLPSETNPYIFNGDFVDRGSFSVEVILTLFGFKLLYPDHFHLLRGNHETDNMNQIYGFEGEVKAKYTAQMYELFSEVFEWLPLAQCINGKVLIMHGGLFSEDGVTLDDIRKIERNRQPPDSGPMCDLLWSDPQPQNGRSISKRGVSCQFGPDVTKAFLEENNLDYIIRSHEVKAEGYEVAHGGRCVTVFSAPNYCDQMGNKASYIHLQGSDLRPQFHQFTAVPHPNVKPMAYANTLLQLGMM
PAFAH2 confirm – PAFAH2 enzyme inhibitors, confirmation, biochemical, fluorescence polarization, human | inhibition, % at 3.39 µM | 2,300 tested, 65% active | recombinant PAFAH2, FP-rhodamine activity probe | shares compounds with PAFAH2 FP inh;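 active = mean inhibition over three repeats above a set limit taken from the earlier primary screen, cut at about 30% in these data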;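 note: inhibitor blocks binding of rhodamine activity probe so polarization falls; 0% = enzyme with DMSO and 100% = wells lacking PAFAH2 protein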
PAFAH1B3 conf FP – PAFAH1B3 enzyme inhibitors, confirmation, biochemical, fluorescence polarization, human | recombinant PAFAH1B3, FP-Rh activity-based probe | shares compounds with PAFAH1B3 inh | 390 tested, 30% active | inhibition, % at 3.39 µM;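 active = average inhibition over triplicate runs above the hit cutoff set in the earlier primary screen, cut at about 25% in these data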;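 note: 0% = enzyme with DMSO and 100% = wells lacking PAFAH1B3 protein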
* = called active by the depositor. Rows were chosen to be rich in hits. Some 3% of all compounds tested hit in one or more screens of this group.

`COC(=O)C1=C(c2ccc(-c3ccccc3)c(F)c2)C[C@@H]2CC[C@H]1N2C(=O)NCC1CC1` gave PAFAH1B3 inh 14, PAFAH2 FP inh 3, pPAFAH FP inh 1, PAFAH1B2 inh 2 and PP5 inh 5.
`Cc1nc(C)c(C(=O)NN=Cc2ccc(N(CCCl)CCCl)cc2)s1` gave PAFAH1B3 inh 4, PAFAH2 FP inh -5 and PAFAH1B2 inh 3.
CC(=O)O[C@H]1C[C@@H]2OC3C=C(C)CCC3(C)[C@@]1(C)[C@@]21CO1 (some centres undefined) was read as PAFAH1B3 inh 5, PAFAH2 FP inh 0 and PAFAH1B2 inh 3.
c1cncc(C2Nc3cccc4cccc(c34)N2)c1 was read as PAFAH1B3 inh 36*, CTSL1 counter 1, PAFAH2 FP inh -1, pPAFAH FP inh 8, PAFAH1B2 inh 2, PP5 inh 1 and PAFAH1B3 conf FP 12.
Screening Cn1cc(C(=O)OCC(=O)N2CCCCC2)c2ccccc21 returned PAFAH1B3 inh 5, PAFAH2 FP inh 1, pPAFAH FP inh -7, PAFAH1B2 inh 5 and PP5 inh 2.
Screening COc1cc2c(cc1OC)-c1c(OC)c(OC)cc3c1[C@H](C2)N(C)CC3 returned PAFAH1B3 inh 34*, CTSL1 counter 8, PAFAH2 FP inh 19, pPAFAH FP inh -1, PAFAH1B2 inh 11, PP5 inh 1 and PAFAH1B3 conf FP 9.
Screening CC1=C(C)CC2(C(=O)NC(=S)NC2=O)C(C)C1 (centres undefined) returned PAFAH1B3 inh 14, PAFAH2 FP inh 2 and PAFAH1B2 inh 1.
For Nc1c(C(=O)NC2CCCC2)c2nc3ccccc3nc2n1CC1CCCO1 (centres undefined) the results were PAFAH1B3 inh 26*, CTSL1 counter 4, PAFAH2 FP inh 7, pPAFAH FP inh 17, PAFAH1B2 inh 2, PP5 inh 8 and PAFAH1B3 conf FP 15.
Screening Cc1cc(/C=C2\C(=O)NC(=O)N(c3ccc(Cl)cc3)C2=O)c(C)n1-c1sc2c(c1C#N)CCCC2 returned PAFAH1B3 inh 4, CTSL1 counter -2, PAFAH2 FP inh 33*, pPAFAH FP inh 13, PAFAH1B2 inh 3, PP5 inh 2 and PAFAH2 confirm 18.
For CN1CC[C@@]2(C)c3cc(O)ccc3N(C)[C@@H]12 the results were PAFAH1B3 inh 40*, PAFAH2 FP inh 3, PAFAH1B2 inh 13 and PAFAH1B3 conf FP 5.
Cn1cc(C(=O)OCC(=O)NC2(C#N)CCCCC2)c2ccccc21 was read as PAFAH1B3 inh 6, PAFAH2 FP inh 81*, PAFAH1B2 inh 6 and PAFAH2 confirm 81*.
CCN(C=C1CC2C3CC=C4CC(O)CCC4(C)C3CCC2(C)C1=O)CC (centres undefined) was read as PAFAH1B3 inh 12, PAFAH2 FP inh 7 and PAFAH1B2 inh 0.
For CC(C)(C)n1cccc1/C=C1\C(=O)NC(=O)N(c2ccccc2)C1=O the results were PAFAH1B3 inh -2, CTSL1 counter 3, PAFAH2 FP inh 50*, pPAFAH FP inh 2, PAFAH1B2 inh 9, PP5 inh 3 and PAFAH2 confirm 44*.
Screening CC(=O)OC1CCC2(C)C(CCC3C4CC(N5CC5)C(C(C)=O)C4(C)CC(=O)C32)C1 (centres undefined) returned PAFAH1B3 inh 5, PAFAH2 FP inh 3 and PAFAH1B2 inh -4.
